High-throughput results: PubChem BioAssay, National Center for Advancing Translational Sciences (NCATS)
Shown are actives, neighbours in structure and some others; about 0.44% of the full set was active somewhere.
USP1 inh = Inhibitors of USP1/UAF1: Primary Screen; Ubiquitin carboxyl-terminal hydrolase 1 (Homo sapiens), O94782; recombinant USP1/UAF1, Ub-Rhodamine cleavage fluorescence; Potency, µM (doses to about 57.1 µM), hits mostly inhibitors; 390,000 tested, 0.23% active; note: nearly all actives have a fitted effect of over 60% in size
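USP1/UAF1 complex at 1 nM was preincubated with compound for 15 min at room temperature, then Ub-Rho substrate (150nM final) was added. Fluorescence (480/540 nm) was read kinetically, 6 reads every 60 seconds.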
EPAC2 antag = qHTS for Antagonist of cAMP-regulated guanine nucleotide exchange factor 2 (EPAC2): primary screen; 360,000 tested, 0.18% active; Rap guanine nucleotide exchange factor 4 (Homo sapiens), Q8WZA2; Potency, µM (highest dose often 114 µM), most hits filed as inhibitors; EPAC2 GEF exchange of Rap1B-BODIPY-GDP, fluorescence; note: nearly all actives have a fitted effect of over 45% in size
EPAC1 antagonist = qHTS for Antagonist of cAMP-regulated guanine nucleotide exchange factor 3 (EPAC1): primary screen. Rap guanine nucleotide exchange factor 3 (Homo sapiens), O95398. EPAC1 GEF assay, Rap1b-BODIPY-GDP exchange fluorescence. Potency, µM (series often up to 115 µM), actives largely listed as inhibitors. 360,000 tested, 0.14% active. AID 720709, 2013; note: nearly all actives have a fitted effect of over 50% in size
Target sequence (O95398 whole entry, looked up): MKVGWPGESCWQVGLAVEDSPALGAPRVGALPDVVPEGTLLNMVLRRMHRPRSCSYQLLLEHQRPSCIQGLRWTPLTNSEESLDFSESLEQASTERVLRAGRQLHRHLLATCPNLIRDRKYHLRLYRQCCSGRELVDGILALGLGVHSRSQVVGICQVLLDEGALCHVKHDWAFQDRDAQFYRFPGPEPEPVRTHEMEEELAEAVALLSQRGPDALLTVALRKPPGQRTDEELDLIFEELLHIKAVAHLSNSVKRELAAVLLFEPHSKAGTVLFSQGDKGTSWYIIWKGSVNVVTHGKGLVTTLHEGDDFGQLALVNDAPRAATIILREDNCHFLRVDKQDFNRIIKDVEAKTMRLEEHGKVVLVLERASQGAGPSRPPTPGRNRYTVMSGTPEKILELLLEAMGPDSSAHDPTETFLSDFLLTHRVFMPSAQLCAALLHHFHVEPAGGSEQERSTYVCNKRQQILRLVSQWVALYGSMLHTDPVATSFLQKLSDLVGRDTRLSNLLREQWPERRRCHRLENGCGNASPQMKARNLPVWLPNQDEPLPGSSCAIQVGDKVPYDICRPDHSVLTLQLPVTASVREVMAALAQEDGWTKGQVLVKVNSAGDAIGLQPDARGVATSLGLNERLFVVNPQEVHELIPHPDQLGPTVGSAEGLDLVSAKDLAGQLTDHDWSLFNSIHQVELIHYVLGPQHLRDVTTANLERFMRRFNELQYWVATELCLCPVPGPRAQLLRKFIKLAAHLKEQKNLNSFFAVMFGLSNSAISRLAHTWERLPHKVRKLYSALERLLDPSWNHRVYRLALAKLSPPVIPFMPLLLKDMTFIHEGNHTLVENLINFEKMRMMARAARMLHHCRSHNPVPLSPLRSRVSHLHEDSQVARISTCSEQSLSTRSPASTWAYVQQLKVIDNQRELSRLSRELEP
EPAC1 ag = qHTS for Agonist of cAMP-regulated guanine nucleotide exchange factor 3 (EPAC1): primary screen; Rap guanine nucleotide exchange factor 3 (Homo sapiens), O95398; EPAC1 agonist qHTS, biochemical assay; response scale: 100% = response to 6.5 mM cAMP; 360,000 tested, 0.073% active; Potency, µM (doses to about 154 µM), hits mostly activators; note: nearly all actives have a fitted effect of over 60% in size
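Normalized to 6.5 mM cAMP, activity reflects EPAC1-catalysed release of BODIPY-GDP from Rap1B, followed kinetically over 30 min at 480 nm excitation, 540 nm emission. Reaction contained 100 nM EPAC1, 250 nM Rap1B-BODIPY-GDP, 50 uM GDP.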
EPAC2 agonist = qHTS for Agonist of cAMP-regulated guanine nucleotide exchange factor 4 (EPAC2): primary screen; Rap guanine nucleotide exchange factor 4 (Homo sapiens), Q8WZA2; EPAC2 activation, biochemical qHTS; response scale: 100% = 6.5 mM cAMP response; Potency, µM (doses to about 154 µM), hits mostly activators; 360,000 tested, 0.079% active; AID 720711, 2013; note: nearly all actives have a fitted effect of over 50% in size
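EPAC2 (100 nM) mixed with Rap1B loaded with BODIPY-GDP (250 nM) plus 50 uM unlabeled GDP; compounds pinned in, 5 min RT, then read every 5 min for 30 min (ex 480, em 540 nm). Normalized to cAMP control.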
Numbers stand for hits; – = inactive; ? = inconclusive; · = not tested or not shown. Calls come from the whole dose curve; as a rule, active = well fitted curve in the direction sought with a large enough effect; inconclusive = small, poorly fitted or top-dose-only effect, or another doubt; inactive = no such curve, though single readings can be large; an effect the other way counts as inactive or inconclusive.

SMILES	USP1 inh	EPAC2 antag	EPAC1 antagonist	EPAC1 ag	EPAC2 agonist
Nc1cc2nsnc2cc1Br	4.5µM	?	?	–	–
CCSC1=NSC2=NC(=O)/C(=C\c3coc4ccccc4c3=O)C(=N)N12	22µM	–	–	45µM	100µM
CCc1cc(-c2nnn(-c3cc(C(C)C)ccc3C)c2CC)ccc1-c1cn(CCc2c[nH]c3ccccc23)nn1	–	–	–	–	–
CC(C)[C@@H](NC(=O)OC(C)(C)C)c1cc(C(=O)c2c(-c3ccccc3)[nH]c3ccccc23)c(N)s1	·	–	–	–	–
CCOC(=O)Cc1cnc(NC(=O)CSc2nc(C(C)C)cc(=O)[nH]2)s1	–	–	–	–	–
CCCCn1c(N)c(N(CCOC)C(=O)CN(C)S(=O)(=O)c2ccc(C)cc2)c(=O)[nH]c1=O	–	–	–	–	–
CC(C)(C)Cc1c(-c2ccc(C#N)cc2)nc2ccc(Cl)cn12	–	–	–	–	–
C=CCN1C=CC(=CC=C(C#N)C#N)C=C1	–	–	–	–	–
Cc1ccc(S(=O)(=O)Nc2ccc(O)c(Sc3ncn[nH]3)c2)cc1	?	–	–	–	–
CCc1ccccc1NC(=O)COC(=O)c1c(C)nsc1NC	–	–	–	–	–
CCC(=O)OC1(C)C(=O)C=C2C=C(c3ccc(C#N)cc3)OC=C2C1=O (stereo not drawn)	?	–	–	–	–
Nc1ncnc2c1ncn2[C@@H]1O[C@H](C(=O)N[C@H]2c3ccccc3C[C@H]2OC=O)[C@@H](O)[C@H]1O	·	?	–	–	–
Oc1ccc(NCc2cccc(OCc3ccc(F)cc3)c2)cc1	?	–	45µM	–	–
CN(C)c1ccc(C(=O)/C=C/c2ccc(Br)cc2)cc1	–	–	–	–	100µM
CC1(C2CCC3C4CCC5CC6(CCC5(C)C4C(=O)CC32C)OCCO6)OCCO1 (stereo not drawn)	–	56µM	?	–	–
CCc1ccc(S(=O)(=O)Nc2c(C)n(C)n(-c3ccccc3)c2=O)cc1	–	–	–	–	–
N#Cc1cccc(NC(=O)CSc2ccc3c4c(cccc24)C(=O)c2ccccc2-3)c1	–	–	–	?	?
CCOC(=O)c1ccc(/C=C2/C=C(c3ccccc3)N(c3ccc(Cl)c(C(=O)O)c3)C2=O)cc1	25.1µM	?	?	–	–
COc1ccc(/C=C2/SC(=S)N(Cc3ccccc3)C2=O)cc1O	–	–	–	–	–
Cc1ccc(COc2ccsc2-c2n[nH]c(=S)n2C)cc1	–	–	–	–	–
O=C(CNc1cc(S(=O)(=O)N2CCOCC2)ccc1NCC1CCCO1)Nc1ccc(F)c(F)c1 (stereo not drawn)	–	–	–	–	–
COc1cccc(/C=C2/NC(=O)N(CC(=O)Nc3ccc(C)cc3)C2=O)c1OCc1cccc(C(=O)O)c1	25µM	–	?	–	–
Cc1cc(OC(=O)c2c(C)cc(OC(=O)c3c(C)cc(O)cc3O)cc2O)cc(O)c1C(=O)O	–	–	56.2µM	–	–
COc1ccc(OC)c(CN2C(=O)c3ccccc3C2c2nnnn2-c2ccc3c(c2)OCCO3)c1 (stereo not drawn)	·	–	–	–	–
O=C(O)CCN1C(=O)/C(=C\c2cccc(Oc3ccccc3)c2)SC1=S	?	79µM	?	–	–
CCOc1cccc(C(=O)Nc2ccc3oc(Cc4ccc(Cl)cc4)nc3c2)c1	–	–	–	–	7.9µM
O=C(NCc1cccc(C(F)(F)F)c1)c1cccc2c1C(=O)c1ccc(N3CCC(Cc4ccccc4)CC3)cc1S2(=O)=O	25µM	–	–	–	–
C[C@@H]1CC[C@@]23COC(=O)C2=CCC[C@@H]3[C@@]1(C)CC/C(=C/CO)CO	–	–	–	–	–
